Among the data in paper PMC6792352, “Limited Chemical Structural Diversity Found to Modulate Thyroid Hormone Receptor in the Tox21 Chemical Library” (Environmental Health Perspectives, 2019) are AC50 values, retold here.

Counter-ions that a name gives are not always drawn. In all, about 7,300 compounds were measured (“AC50”: median about 90,000 nM, lowest 2% from about 20,000 nM on). The list shows a part of the results.

For the assay, the system named is thyroid hormone receptor (endogenous TRα and TRβ). Also on record: species or system GH3-TRE-Luc (rat pituitary); GH3-TRE-Luc luciferase reporter transactivation, agonist mode, qHTS; RXR ligands can also activate indirectly. The conditions noted are these: read-out: TR_LUC_GH3_Agonist_AC50, agonist mode, primary qHTS, 24 h.
With `C[C@]12CC[C@H]3C(=CCc4cc(O)ccc43)[C@@H]1CCC2=O` [Equilin], the AC50 is 3410 nM.
Regarding `COc1ccc(OC)c(C(O)C(C)N)c1` (centres unmarked) [Methoxamine hydrochloride], the AC50 worked out at 32000 nM.
In the case of `Cc1cc(NC(=O)C(=O)O)cc(C)c1Oc1ccc(O)c2c1CCC2` [CP-634384], the AC50 was found to be 1.47 nM.
As to `CC1=C(/C=C/C(C)=C/C=C/C(C)=C\C(=O)O)C(C)(C)CCC1` [13-cis Retinoic acid], the AC50 was found to be 133 nM.
The figure for `CC1=C(/C=C/C(C)=C\C=C\C(C)=C\C(=O)O)C(C)(C)CCC1` [9-cis Retinoic acid] is 4180 nM; for `CC1=C(/C=C/C(C)=C/C=C/C(C)=C/C(=O)O)C(C)(C)CCC1` [all trans-Retinoic acid] it is 319 nM; for `NCC(=O)CCC(=O)O` [Aminolevulinic acid hydrochloride] it is 28700 nM.
As to `CC(C)(C)CC(C)(C)c1ccc(O)c(Cc2ccc(Cl)cc2Cl)c1` [Clofoctol], the AC50 is 1370 nM.
`N[C@@H](Cc1cc(I)c(Oc2cc(I)c(O)c(I)c2)c(I)c1)C(=O)O` [Levothyroxine]: the AC50 amounted to 7.89 nM.
With `O=C(O)Cc1cc(I)c(Oc2cc(I)c(O)c(I)c2)c(I)c1` [Tetrac, 3,3ʹ,5,5ʹ-tetraiodothyroacetic acid], the AC50 is 0.927 nM.
Take `C[C@H](CCC(=O)NCC(=O)O)[C@H]1CC[C@H]2[C@@H]3[C@H](O)C[C@@H]4C[C@H](O)CC[C@]4(C)[C@H]3C[C@H](O)[C@]12C` [glycocholic acid]: the AC50 was 51800 nM.
